Screening data deposited in PubChem by National Center for Advancing Translational Sciences (NCATS).
DRD3 antagonist: D3 dopamine receptor (human) antagonism. AID 652054. max response, negative = inhibition, %. P35462. 2.5% of 360,000 active. D3R cells, DiscoveRx beta-arrestin luminescence, antagonist mode; hits give low values; in the data active means max response below about -50%; inconclusive means no clear call, values can overlap the other calls; further: on the % scale 0 is the no-effect control and ±100 the full control effect
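Cells expressing the human receptor were seeded at 1500 cells/well, incubated overnight at 37 degrees C in 5% CO2, then exposed to library compounds with dopamine controls for 90 minutes at 37 degrees C before luminescent detection.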
D1 PAM: enhances dopamine response at the human D1 receptor. P21728. HEK293 TREx D1 cells, calcium flux, dopamine EC20 potentiation. potentiation, % at 10 µM. 0.036% of 360,000 active; in the data active means potentiation above about 30%; further: 0% is about no effect
Target sequence (P21728 whole entry, looked up): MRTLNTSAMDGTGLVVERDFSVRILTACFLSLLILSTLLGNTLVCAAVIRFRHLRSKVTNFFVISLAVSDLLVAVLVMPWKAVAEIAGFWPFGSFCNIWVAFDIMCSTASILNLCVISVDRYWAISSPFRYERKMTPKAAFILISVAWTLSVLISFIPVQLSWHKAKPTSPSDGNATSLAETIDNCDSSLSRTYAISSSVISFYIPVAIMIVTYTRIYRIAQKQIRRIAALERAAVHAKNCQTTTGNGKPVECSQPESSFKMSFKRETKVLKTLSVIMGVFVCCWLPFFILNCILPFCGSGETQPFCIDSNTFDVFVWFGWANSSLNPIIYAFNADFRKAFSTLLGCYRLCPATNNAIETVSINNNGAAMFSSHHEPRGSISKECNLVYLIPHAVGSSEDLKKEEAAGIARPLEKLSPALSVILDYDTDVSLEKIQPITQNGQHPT
D3 ag: activates the human D3 dopamine receptor; P35462; D3R DiscoveRx beta-arrestin cells, luminescence, 90 min; max activation, %; 0.58% of 410,000 active; in the data active means max activation above about 30%; further: 0% is about no effect
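Agonist mode: compounds and dopamine controls were applied to plated cells for 90 min at 37 degrees C after an overnight attachment at 1500 cells/well. Luminescent read-out followed 30 - 60 minutes at room temperature with DiscoveRx detection reagent.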
D1 agonist: human D1 receptor agonism. 1% of 360,000 active. activation, % at 2 µM. P21728. HEK293 T-REx D1 cells, calcium flux, agonist mode; in the data active means activation above about 30%; further: 0% is about no effect
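Agonism was scored from calcium flux recorded over 180 s (1 read/s) after pintool compound addition, following a 10-cycle baseline. Cells were inducible force-coupled HEK293 TREx D1, plated overnight at 30 C and loaded with no-wash calcium dye.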
D1 antag: antagonists of human D1 dopamine receptor; activity change, negative = inhibition, % at 10 µM; AID 504652; HEK293 TREx D1 cells, calcium flux, dopamine EC80; hits give low values; 3.2% of 360,000 active; in the data active means activity change below about -30%; further: on the % scale 0 is the no-effect control and ±100 the full control effect
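Inducible Hek293 Trex D1 cells (tetracycline, overnight, 30 C). Calcium dye 30–90 min RT. Antagonist mode: EC80 dopamine added after 180 s compound read.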
Active calls of the source: *; u = inconclusive; x = no result shown. The list is not random: actives were taken first. Their share in the collection is about 6.1%.

SMILES	DRD3 antagonist	D1 PAM	D3 ag	D1 agonist	D1 antag
CCOc1ccccc1NC(=O)c1cc(S(=O)(=O)N2CCOCC2)cn1C	x	-1	-4	5	-10
Cc1ccc(NC(=O)Cn2cnc3cc([N+](=O)[O-])ccc3c2=O)c(Cl)c1	4	-10	-26	38*	-20
COc1ccccc1CNCc1cc(Br)ccc1OC	-3	-3	-9	37*	-1
COC(=O)c1cc(Nc2nc3ccccc3nc2NS(=O)(=O)c2ccc(C)cc2)ccc1Cl	x	-4	5	17	-31*
CCn1nc(C(=O)Nc2ccc(Cl)c(S(=O)(=O)N3CCOCC3)c2)c2ccccc2c1=O	0	-4	-13	4	-37*
CC1CCCC(NC(=O)CN2CCN(S(=O)(=O)c3cccs3)CC2)C1C (centres undefined)	-20	-11	10	2	-42*
Nc1c(C(=O)O)ccc2c1C(=O)c1ccccc1C2=O	u	-1	-11	-3	-1
CCOc1ccc(-c2cnc(NCc3cccc4ccccc34)n2CCOC)cc1	-9	-6	-18	18	-58*
CCCNC(=O)C[C@@H]1C[C@H]2c3cc(NC(=O)c4ccc5c(c4)OCO5)ccc3O[C@H]2[C@@H](CO)O1	-28	x	2	x	x
CCOC(=O)Cc1ccc(NC(=O)Nc2nnc(N3CCCCC3C)s2)cc1 (centres undefined)	x	2	1	1	6
CCN(c1ccccc1)S(=O)(=O)c1ccc(C(=O)NCC(=O)Nc2ccc(F)c(F)c2F)cc1	-97*	x	-9	x	x
OC(COc1ccccc1)CN1CCC(Cc2ccccc2)CC1 (centres undefined)	-75*	-9	-35	16	17
COCCCNC(=O)Cn1ccc(N)nc1=O	14	0	38*	2	3
O=C(COC(=O)Cc1n[nH]c(=O)c2ccccc12)NNC(=O)c1ccc(Cl)cc1	-131*	-1	-26	1	4
COc1ccc(-c2nnc(SCc3ccccc3)n2N)cc1	-3	-5	-5	63*	-29
CCOC(=O)c1oc2cc(O)ccc2c(=O)c1-c1csc(C)n1	-1	0	-3	1	-7
CCS(=O)(=O)c1ncc(Cl)c(C(=O)N2CCN(c3ccc(OC)cc3)CC2)n1	x	-1	-20	-2	-9
O=C(NCCCO)c1cc2ccccc2[nH]1	-8	-7	-5	1	-10
CN(C)CCN1CCN(C2CN(Cc3ccccc3)S(=O)(=O)C2)CC1 (centres undefined)	0	x	8	x	x
Brc1ccccc1OCCCCCN1CCOCC1	u	-15	-13	8	18
N=c1c2c(n(Cc3ccc(Cl)cc3)c3c1CCC3)CCC2	-13	-6	-9	1	0
COc1ccc(C(=O)NC2CC2)cc1OC1CCN(Cc2ccc(F)cc2F)CC1	-20	-17	-9	1	-19
COc1cc(OC)cc(C(=O)Nc2ccccc2C(=O)NCc2cccnc2)c1	29	x	2	2	-3
CC1CCCCN1c1nnc(NC(=O)Nc2ccccc2F)s1 (centres undefined)	x	1	1	-1	3
c1ccc(C[C@H]2CN=C(Nc3ccccc3)N2CCCC2CCCC2)cc1	3	-2	-51	4	-23
SMILES	DRD3 antagonist	D1 PAM	D3 ag	D1 agonist	D1 antag
COc1ccc(Br)cc1/C=c1\sc2nc(-c3ccco3)nn2c1=O	0	2	5	4	-3
OCC1(CCc2ccccc2)CCCN(C/C=C/c2ccccc2)C1 (centres undefined)	-68*	-7	-23	6	8
COCCNCCCCSc1ccc(Cl)cc1	-59*	-4	-1	8	9
CC(NC(=O)c1ccco1)C(=O)N1CCCCC1 (centres undefined)	-10	-6	3	5	8
CCC(C)NC(=O)CSc1nc(-c2ccc(F)cc2)cc(C(F)(F)F)n1 (centres undefined)	x	-5	0	2	-4
CN(CCOc1cccc2ccccc12)Cc1ccccc1	-76*	3	-10	5	13
C/C(=C\c1ccccc1)CN1CCC(C(=O)N2CCCCC2)CC1	-57*	-1	-12	6	-1
COc1ccc(CCNC(=O)c2cc(C(=O)c3cc(Cl)ccc3O)cn(CCc3ccc(OC)cc3)c2=O)cc1	40	-10	-3	0	-8
COc1ccc(-c2cc(C(=O)NCCc3ccccc3)c3c(-c4ccc(Cl)cc4)[nH]nc3n2)cc1	x	-3	1	6	7
N#CCC(=O)Nc1ccc(C(=O)NNC(=O)CCN2CCN(c3ccccc3)CC2)cc1	-83*	3	0	4	13
CC1(c2ccc(OC(F)F)cc2)NC(=O)N(CC(=O)Nc2cccc(F)c2)C1=O (centres undefined)	-1	-6	-5	60*	-61*
CCN(CC)C(=O)CC(c1cc(OC)c(OC)c(OC)c1)c1c(OC)cc(OC)c2ccc(=O)oc12 (centres undefined)	0	1	12	3	-7
CC(NCc1ccc(S(N)(=O)=O)cc1)C(=O)Nc1cc([N+](=O)[O-])ccc1Cl (centres undefined)	-8	-6	-3	1	8
CC(=O)N1[C@H](C)C=C[C@]1(Cc1ccccc1)C(=O)O	8	-1	31*	-2	0
Cc1cccc(OCC(=O)Nc2ccc3c4c(cccc24)CC3)c1C	24	2	4	3	-47*
COc1ccc(NC(=O)CN2CCN(Cc3ccc4c(c3)OCO4)CC2)cc1OC	-73*	-3	-10	2	-10
O=C(NCCCN1CCN(c2ccccc2)CC1)C1CCCN(c2ncnc3c2nc2n3CCCCC2)C1 (centres undefined)	-67*	-19	16	1	-30*
Cc1ccc(SC[C@H](c2ccccc2)N2CCN(C)CCC2=O)cc1	4	-2	-14	5	3
CCn1c(SCC(=O)Nc2nc3ccccc3s2)nnc1-c1ccc(Br)cc1	9	-4	-6	2	-8
O=C(CCNS(=O)(=O)c1ccc(Br)s1)NC1CCCC1	-103*	-5	-3	3	-8
CC(=O)Nc1ccc(OCc2nnc(-c3ccccc3)o2)cc1	0	-8	9	11	-48*
CCOc1ccc(Cl)cc1CNCCNCC(C)O (centres undefined)	-71*	-2	-33	2	3
CCn1c(NC(=O)c2ccc(COc3ccc(C)cc3[N+](=O)[O-])o2)nc2ccccc21	10	-2	37*	2	-17
COC(=O)C1=C(C(=O)OC)[C@@H]2N(C)c3ccccc3[C@@]23C[C@@H](CO)N(C(=O)C2CCC2)C3=N1	-53*	x	-20	x	x
CCCC[n+]1ccn(C2=C([O-])c3ccccc3C(=O)/C2=N\S(=O)(=O)c2ccc(Br)cc2)c1	-18	-3	8	0	-5
